Source: PubChem
FBPA Giardia inh = blocks Giardia fructose-bisphosphate aldolase activity; actives 0.71% (n = 290,000); Potency, µM (doses to about 59.6 µM), without a hit: at the highest dose activity, negative = inhibition, most hits filed as inhibitors; purified Giardia FBPA; further: potency means the concentration at half of the fitted maximal effect; on the % scale 0 is the no-effect control and ±100 the full control effect; nearly all actives have a fitted effect of over 55% in size
Target sequence (A8B2U2 whole entry, looked up): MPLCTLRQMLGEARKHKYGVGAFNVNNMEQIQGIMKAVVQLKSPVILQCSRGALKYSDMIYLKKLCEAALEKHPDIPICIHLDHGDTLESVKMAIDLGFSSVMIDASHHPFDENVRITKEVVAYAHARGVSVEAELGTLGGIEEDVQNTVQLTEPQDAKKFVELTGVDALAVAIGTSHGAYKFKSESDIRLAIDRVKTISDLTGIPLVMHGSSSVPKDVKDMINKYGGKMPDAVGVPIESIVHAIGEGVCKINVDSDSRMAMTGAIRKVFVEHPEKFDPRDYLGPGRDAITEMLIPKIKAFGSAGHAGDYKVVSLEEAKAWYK
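40 nM FBPA preincubated 10 min at RT with compound (up to 57.5 uM final), then substrate plus GAPDH/TPI/NAD/arsenate coupling and diaphorase/resazurin added. Fluorescence read after 20 min at RT, 525/598 nm.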
LmPK inh = inhibitors of Leishmania mexicana pyruvate kinase; Potency, µM (top dose mostly 57.5 µM), for inactives: top-dose activity change, negative = inhibition, hits mostly inhibitors; actives 0.37% (n = 290,000); purified LmPK, Kinase-Glo ATP luminescence, 1 h; Q27686; further: potency means the concentration at half of the fitted maximal effect; on the % scale 0 is the no-effect control and ±100 the full control effect
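Kinase-Glo luminescence read after 1 h RT reaction of 0.1 nM LmPK with 0.5 mM PEP and 0.1 mM ADP. Activity scaled between uninhibited and enzyme-free controls.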
Cycloheximide cs = counter-screen for Shiga toxin inhibitors: cycloheximide protein synthesis inhibition. cell reporter, cycloheximide protein synthesis inhibition counterscreen. max response, %. actives 12% (n = 300,000). AID 2314; in the data active means max response mostly above about 13%, no sharp cut-off; inactive means mostly below about 14%; further: read at 38.3 µM for the half of the compounds with a filed dose; 0% is about no effect
Shiga inhibitor = blocks Shiga toxin action in Vero cells | Vero cells, Shiga toxin protein synthesis inhibition reporter | inhibition, % at 38.7 µM | actives 9.2% (n = 290,000) | AID 2315; in the data active means inhibition mostly above about 28%, no sharp cut-off; inactive means mostly below about 43%; further: 0% is about no effect
NS1 function inh = blocks influenza NS1 protein function; Potency, µM (series often up to 46.1 µM), inactives show at the top dose activity, positive = more growth; actives 0.4% (n = 270,000); calls by dose curve; further: potency means the concentration at half of the fitted maximal effect; actives are rising curves; nearly all actives have a fitted effect of over 50% in size
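Read-out: OD600 growth recovery of NS1-expressing budding yeast. Cells grown overnight at 30C in -URA glucose medium, washed, resuspended and diluted 1:100 in 2% galactose assay medium, pH 6.0. Same strain lacking NS1 served as positive control.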
* = called active by the depositor; i = inactive; ? = inconclusive; nt = no result shown; ! = not confirmed by another sample; [ ] = another dose, or the depositor's remark. In the library only some 14% were active in any assay of this set; here they are far more common. Unless noted, the call rests on the fitted dose curve; in most records, active means well fitted curve in the direction sought with a large enough effect; inconclusive means small, poorly fitted or top-dose-only effect, or another doubt; inactive means no such curve, though single readings can be large; an effect the other way counts as inactive or inconclusive.

SMILES | FBPA Giardia inh | LmPK inh | Cycloheximide cs | Shiga inhibitor | NS1 function inh
Cc1ccc(C(=O)/C=C2\NCCNC2=O)cc1 | 4% | ? | 32* | 10* | -9%
Cc1cc(NC(=O)C(C)C)n(-c2nc3ccccc3s2)n1 | 0% | -11% | 31* | 69* | nt
Cc1nn(-c2ccccc2)nc1CNS(C)(=O)=O | 1% | 1% | 2 | -7 | 4%
CC(=O)Nc1sc2c(c1C#N)CCCC2 | 1% | 2% | 4 | 1 | -17%
O=C(O)C1CC=CCC1C(=O)Nc1ccc2c(c1)OCCO2 (centres undefined) | -2% | 1% | 61* | 36* | -2%
NC(=O)c1ccc(-c2ccccc2F)cc1 | 4% | -7% | 17* | 41* | -4%
CCc1nnc(NC(=O)CSc2nccn2-c2ccccc2)s1 | -2% | -6% | -4 | 13 | -24%
CC(C)Oc1ccc(C(=O)NCc2ccco2)cc1 | 0% | 1% | 29* | 38* | -4%
Cc1ccc(/C(N)=N/OC(=O)Cc2cccc3ccccc23)cc1 | 0% | 5% | -4 | 2 | nt
CCc1nc2ccc(C(=O)Nc3ccc4c(c3)OCO4)cc2nc1CC | 2% | -9% | 27* | 35 | nt
C/C(=N\NS(=O)(=O)c1ccccc1)c1ccc2c(c1)OCO2 | 0% | 0% | 12* | 16 | nt
CNc1cc(-c2ccccc2CN(C)C)ncn1 | 5% | nt | nt | nt | nt
Cc1ccc(-c2nnn(CC(=O)O)n2)cc1 | 28% | -8% | -3 | 2 | -10%
O=C(NC1=NCCS1)c1cc(-c2cccc(Br)c2)nc2ccccc12 | 7% | 0% | 20* | 22 | -29%
CCc1ccc(OCC(=O)NC(C)C)cc1 | 2% | -1% | 27* | 111* | 0%
O=c1ccc2ccc(OS(=O)(=O)O)cc2o1 | -1% | nt | 4 | -2 | nt
O=C(CSc1nc2ccsc2c(=O)n1NC(=O)c1ccccc1)Nc1nccs1 | 21% | 5% | 41* | 36* | 3%
COc1ccc(-c2nc(CS(=O)CC(=O)NCCN3CCCCC3C)c(C)o2)cc1OC (centres undefined) | nt | 8% | -2 | -7 | 6%
Cc1ccc(OCc2cc(C(=O)NC(C)Cc3cnccn3)no2)cc1C (centres undefined) | 3% | 1% | 13 | 8 | -27%
O=C(Nc1cccnc1)C1OCCc2ccccc21 (centres undefined) | -20% | -1% | -2 | -1 | -5%
C(=NCCN1CCOCC1)=NC1CCCCC1 | nt | nt | nt | nt | -1%
Cc1ccccc1NC(=O)CSc1nnc(C)c2ccccc12 | -8% | -4% | 2 | 42 | -4%
CCCn1c(/N=C/c2ccccc2O)nc2ccccc21 | -2% | -4% | -1 | -12 | -3%
Nc1sccc1C(=O)c1ccc(Cl)cc1 | -16% | 0% | 24* | 24 | -19%
COc1ccc(NC2=Nc3cccc4cccc2c34)cc1 | -12% | -1% | 25* | 50 | -13%
SMILES | FBPA Giardia inh | LmPK inh | Cycloheximide cs | Shiga inhibitor | NS1 function inh
CC(C)C(=O)Nc1ccc(C(=O)NNC(=O)c2ccco2)cc1 | 12% | 3% | -3 | 26 | 8%
CCOC(=O)c1ccc(S(=O)(=O)Nc2ccc(N3CCOCC3)cc2)cc1 | 8% | 1% | -2 | -8 | 7%
Cc1nn(-c2ccccc2)c(N)c1N=Nc1ccc(Cl)cc1 | -2% | 1% | 29* | 102* | -9%
CC(C)(Cc1cc(CC(C)(C)C(=O)O)cc(C(C)(C)C)c1)C(=O)O | -13% | 9% | 6 | 11 | 21%
CCN(CCn1cccn1)C(=O)c1cccc(OC2CCN(S(C)(=O)=O)CC2)c1 | nt | 0% | -1 | -4 | 10%
Cc1cccc(/C=N/NC(=O)c2ccc3c(c2)OCCO3)c1O | nt | -19% | 14 | 55* | -73%
COc1cc2c(cc1OC)C(C)N(C(=O)c1ccc(Cl)c(S(=O)(=O)N3CCCCC3)c1)CC2 (centres undefined) | -13% | 0% | -2 | 22 | -14%
Cc1cccc(-c2noc(CCc3ccccc3)n2)c1 | -2% | -2% | 40* | 81* | -19%
CC(=O)CSc1ccc(-c2nc3cc(C)c(C)cc3[nH]2)cn1 | -3% | 0% | -2 | 2 | 2%
COc1ccccc1NC(=O)CSc1nncn1-c1cccnc1 | 0% | 5% | 1 | 24 | -1%
Cc1ccc(OCc2nc(-c3cccnc3)no2)cc1C | -3% | 5% | 25* | 73* | -39%
CCOC(=O)C1CCCN(CCC(=O)Nc2cccc(C)c2)C1 (centres undefined) | -1% | 0% | 49* | 82* | -4%
Cc1cc(-n2c(C)c3c(C)nnc(C)c3c2C)ccc1N | -25% | 0% | -3 | -2 | -1%
Cc1ccc(OCCn2cnc3ccccc3c2=O)c([N+](=O)[O-])c1 | 0% | 2% | 50* | 52* | 10%
Cc1ccc(-c2cc(C(=O)NC3=NCCS3)c3ccccc3n2)cc1C | -2% | -3% | 18* | 44 | 0%
Cc1ccc(NC(=O)Nc2ccc3c(c2)nc(C)n3C)cc1 | 3% | 5% | 33* | 54* | 6%
Cc1ccc(C(=S)N2CCCCCC2)cc1 | -2% | 1% | 11 | 1 | 25%
Cc1cc(C(=O)COc2ccc(C#N)cc2)c(C)n1-c1ccc2c(c1)OCO2 | 0% | -3% | 3 | 2 | 22%
COc1ccc(NC(=O)c2cccc3ccccc23)cc1 | -3% | -1% | 20* | 21 | -10%
CN(CCNC(=O)C1CCC(=O)N(Cc2cccc(F)c2)C1)CCc1ccccc1 (centres undefined) | nt | -4% | 10 | -2 | 13%
COc1ccccc1CN(C)C(=O)C(c1ccccc1)c1ccccc1 | -2% | -4% | 1 | -6 | -4%
O=C(CCCN1C(=O)c2cccc3cccc(c23)C1=O)NC1CCS(=O)(=O)C1 (centres undefined) | -5% | -4% | 19 | 44 | -12%
O=c1c2[nH]c3cccc(Cl)c3c2ncn1Cc1ccco1 | 1% | 0% | -2 | -3 | 4%
Cc1c(C(=O)Nc2ccccc2F)sc2nc3n(c(=O)c12)CCC3 | nt | 6% | 45* | 95* | -6%
O=C(NC1CCCC1)C(c1ccncc1)N(CCCN1CCOCC1)C(=O)c1ccc(-c2ccccc2)[nH]1 (centres undefined) | -1% | 5% | -2 | -6 | nt
CN(C)c1ccc(C2=NOC(CN3C(=O)c4ccccc4S3(=O)=O)C2)cc1 (centres undefined) | -13% | -2% | 55* | 71* | -32%
COc1ccc(/C=N/OCC(=O)NCC(C)C)c(OC)c1 | -5% | -1% | -1 | -4 | nt
CCCCOc1ccc(C(=O)Nc2ccc(N3CCN(C(C)=O)CC3)cc2)cc1 | 0% | 0% | -5 | -22 | -26%
